Source: ChEMBL document CHEMBL4649986, “Chemical probes and inhibitors of bromodomains outside the BET family” (Medchemcomm, 2016)

Legend:
[1] = biological target: Bromodomain-containing protein 4 (Homo sapiens) (UniProt O60885); details: Compound concentration 10.0 uM, Protein concentration 2.0 uM
[2] = biological target: T1, Transcription intermediary factor 1-alpha (Homo sapiens) (UniProt O15164); details: Compound concentration 10.0 uM, Protein concentration 2.0 uM
T1 sequence (whole entry): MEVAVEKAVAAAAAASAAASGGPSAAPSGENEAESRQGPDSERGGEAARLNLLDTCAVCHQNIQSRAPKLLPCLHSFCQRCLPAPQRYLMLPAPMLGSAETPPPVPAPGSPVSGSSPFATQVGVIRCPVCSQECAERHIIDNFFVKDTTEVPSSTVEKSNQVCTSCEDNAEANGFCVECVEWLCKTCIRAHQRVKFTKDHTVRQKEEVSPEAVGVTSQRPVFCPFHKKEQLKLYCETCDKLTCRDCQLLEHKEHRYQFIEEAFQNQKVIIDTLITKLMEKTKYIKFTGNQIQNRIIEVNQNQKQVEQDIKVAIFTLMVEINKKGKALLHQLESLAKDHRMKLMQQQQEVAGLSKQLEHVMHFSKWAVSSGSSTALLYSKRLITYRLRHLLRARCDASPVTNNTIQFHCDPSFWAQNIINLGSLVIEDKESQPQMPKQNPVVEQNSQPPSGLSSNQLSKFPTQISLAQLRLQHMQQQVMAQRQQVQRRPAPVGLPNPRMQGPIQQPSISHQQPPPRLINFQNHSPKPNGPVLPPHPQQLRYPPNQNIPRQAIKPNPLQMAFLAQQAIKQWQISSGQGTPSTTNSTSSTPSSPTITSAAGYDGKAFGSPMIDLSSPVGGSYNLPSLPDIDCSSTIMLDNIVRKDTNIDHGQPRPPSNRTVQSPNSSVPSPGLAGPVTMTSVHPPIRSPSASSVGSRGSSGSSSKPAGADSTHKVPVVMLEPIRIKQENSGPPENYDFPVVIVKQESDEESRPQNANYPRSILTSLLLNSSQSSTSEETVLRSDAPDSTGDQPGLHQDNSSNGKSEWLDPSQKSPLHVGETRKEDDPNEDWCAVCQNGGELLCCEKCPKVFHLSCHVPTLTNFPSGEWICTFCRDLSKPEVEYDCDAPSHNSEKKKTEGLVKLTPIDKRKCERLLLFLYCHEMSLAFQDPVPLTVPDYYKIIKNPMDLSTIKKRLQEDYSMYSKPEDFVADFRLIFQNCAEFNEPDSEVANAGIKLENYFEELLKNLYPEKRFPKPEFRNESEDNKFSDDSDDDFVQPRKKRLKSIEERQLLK

CCCS(=O)(=O)c1nc(NC2CC2)cc(-c2ccc3c(ccn3C3CC(C)(C)NC(C)(C)C3)c2)n1
ΔTm [1]: 0.53 °C | ΔTm [2]: 0.33 °C
